# According to the supplement of paper PMC8728848:
# The full list was thinned out, with the strongest signals kept by preference.
# B1: CBM32-5 (Clostridium perfringens) (protein)
# chain: MGSSHHHHHHSSGLVPRGSHMASALPQGNMKATATSEHPDVGNEGLAKFAIDGKENTIWHTKYNPVEELPQSITLELGGSYEINKFTYLPRSGAKNGNITKYELHVSEDGNNFRKISEGNWDDSGSLKTLKFNSTKATHVKLVALEGVGGFASAAELNVFA
# Key:
# Assay in all cases: glycan array binding signal (z-score within array); higher = stronger binding
# Settings in all cases: glycan notation: IUPAC condensed, linker removed
# Fuc(a1-2)Gal(b1-4)Glc6S = biological target: Fuc(a1-2)Gal(b1-4)Glc6S
# In short: (§1)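 From the Consortium for Functional Glycomics database, 3228 arrays were curated, keeping only those whose protein sequence was available. Binding is given as a within-array Z-score averaged across arrays sharing a protein sequence and across linkers. Negative Z-scores can be read as non-binding.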
# [1] = biological target: Fuc(a1-2)[GalNAc(a1-3)]Gal(b1-4)[Fuc(a1-3)]GlcNAc
# In short: as §1
# [2] = biological target: Fuc(a1-2)[GalNAc(a1-4)]Gal(b1-4)GlcNAc
# In short: as §1
# [3] = biological target: Fuc(a1-2)[GalNAc(b1-3)]Gal
# In short: as §1
# Gal(a1-3)Gal = biological target: Gal(a1-3)Gal
# In short: as §1
# Gal(a1-3)Gal(b1-4)Glc = biological target: Gal(a1-3)Gal(b1-4)Glc
# In short: as §1
# Gal(a1-4)Gal(b1-4)GlcNAc = biological target: Gal(a1-4)Gal(b1-4)GlcNAc
# In short: as §1
# [4] = biological target: Gal(b1-3)[Fuc(a1-4)]GlcNAc(b1-3)Gal(b1-4)GlcNAc
# In short: as §1
# [5] = biological target: Gal(b1-3)[Fuc(a1-4)]GlcNAc(b1-3)Gal(b1-4)[Fuc(a1-3)]GlcNAc
# In short: as §1
# [6] = biological target: Gal(b1-4)GlcNAc(a1-6)Gal(b1-4)GlcNAc
# In short: as §1
# [7] = biological target: Gal(b1-4)GlcNAc(b1-3)Gal(b1-4)[Fuc(a1-3)]GlcNAc(b1-3)Gal(b1-4)[Fuc(a1-3)]GlcNAc
# In short: as §1
# [8] = biological target: Gal(b1-4)GlcNAc(b1-3)GalNAc
# In short: as §1
# [9] = biological target: Gal(b1-4)GlcNAc(b1-3)[Gal(b1-4)GlcNAc(b1-6)]Gal(b1-4)GlcNAc
# In short: as §1
# [10] = biological target: Gal(b1-4)GlcNAc(b1-6)Gal(b1-4)GlcNAc
# In short: as §1
# GalNAc(a1-3)Gal = biological target: GalNAc(a1-3)Gal
# In short: as §1
# GalNAc(b1-3)Gal = biological target: GalNAc(b1-3)Gal
# In short: as §1
# [11] = biological target: GalNAc(b1-3)Gal(a1-4)Gal(b1-4)GlcNAc
# In short: as §1
# GalNAc(b1-3)GalNAc = biological target: GalNAc(b1-3)GalNAc
# In short: as §1
# [12] = biological target: GlcNAc(b1-3)Gal(b1-4)GlcNAc
# In short: as §1
# [13] = biological target: Man(a1-2)Man(a1-2)Man(a1-6)[Man(a1-3)]Man
# In short: as §1
# Man(a1-2)Man(a1-3)Man = biological target: Man(a1-2)Man(a1-3)Man
# In short: as §1
# [14] = biological target: Man(a1-2)Man(a1-3)[Man(a1-6)]Man(a1-6)[Man(a1-2)Man(a1-3)]Man(b1-4)GlcNAc(b1-4)GlcNAc
# In short: as §1
# [15] = biological target: Neu5Ac(a2-3)Gal(b1-3)[Fuc(a1-4)]GlcNAc
# In short: as §1
# [16] = biological target: Neu5Ac(a2-3)Gal6S(b1-4)GlcNAc
# In short: as §1
# [17] = biological target: Neu5Ac(a2-3)GalNAc(b1-4)GlcNAc
# In short: as §1
# [18] = biological target: Neu5Ac(a2-6)Gal(b1-4)GlcNAc6S
# In short: as §1
# [19] = biological target: Neu5Ac(a2-8)Neu5Ac(a2-8)Neu5Ac(a2-8)Neu5Ac(a2-3)[GalNAc(b1-4)]Gal(b1-4)Glc
# In short: as §1
binder,measurement,setting,value
B1,glycan array binding signal (z-score),Fuc(a1-2)Gal(b1-4)Glc6S,-0.037
same,glycan array binding signal (z-score),[1],-0.639
same,glycan array binding signal (z-score),[2],9.74
same,glycan array binding signal (z-score),[3],6.11
same,glycan array binding signal (z-score),Gal(a1-3)Gal,-0.718
same,glycan array binding signal (z-score),Gal(a1-3)Gal(b1-4)Glc,2.12
same,glycan array binding signal (z-score),Gal(a1-4)Gal(b1-4)GlcNAc,0.124
same,glycan array binding signal (z-score),[4],-0.65
same,glycan array binding signal (z-score),[5],-0.543
same,glycan array binding signal (z-score),[6],0.343
same,glycan array binding signal (z-score),[7],-0.59
same,glycan array binding signal (z-score),[8],0.285
same,glycan array binding signal (z-score),[9],3.1
same,glycan array binding signal (z-score),[10],0.749
same,glycan array binding signal (z-score),GalNAc(a1-3)Gal,2.91
same,glycan array binding signal (z-score),GalNAc(b1-3)Gal,4.11
same,glycan array binding signal (z-score),[11],1.22
same,glycan array binding signal (z-score),GalNAc(b1-3)GalNAc,0.845
same,glycan array binding signal (z-score),[12],-0.249
same,glycan array binding signal (z-score),[13],-0.584
same,glycan array binding signal (z-score),Man(a1-2)Man(a1-3)Man,-0.091
same,glycan array binding signal (z-score),[14],-0.536
same,glycan array binding signal (z-score),[15],-0.236
same,glycan array binding signal (z-score),[16],-0.395
same,glycan array binding signal (z-score),[17],-0.526
same,glycan array binding signal (z-score),[18],-0.183
same,glycan array binding signal (z-score),[19],-0.621
